From ChEMBL document CHEMBL2218924, “A broad activity screen in support of a chemogenomic map for kinase signalling research and drug discovery” (Biochem J, 2013) come the findings set out here.

As a reminder, the residual activity is the signal under treatment as a percentage of the control signal.

The target in assay [1] is T1, Testis-specific serine/threonine-protein kinase 1 (Homo sapiens) (UniProt Q9BXA7).
T1 sequence (whole entry): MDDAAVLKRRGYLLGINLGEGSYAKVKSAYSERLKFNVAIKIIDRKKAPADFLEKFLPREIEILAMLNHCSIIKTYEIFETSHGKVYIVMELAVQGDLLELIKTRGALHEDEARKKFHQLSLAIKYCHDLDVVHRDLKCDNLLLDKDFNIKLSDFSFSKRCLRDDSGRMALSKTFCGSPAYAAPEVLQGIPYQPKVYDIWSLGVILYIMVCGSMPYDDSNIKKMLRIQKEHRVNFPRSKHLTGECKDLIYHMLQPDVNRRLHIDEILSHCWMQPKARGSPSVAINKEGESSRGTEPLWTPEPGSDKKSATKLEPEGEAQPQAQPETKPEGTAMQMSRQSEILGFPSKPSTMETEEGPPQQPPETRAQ
The following applies: at 10 µM.

Assay [2] has as its target Angiopoietin-1 receptor (Homo sapiens) (UniProt Q02763). The following applies: at 10 µM.
Assay [3] has as its target T2, Testis-specific serine/threonine-protein kinase 2 (Homo sapiens) (UniProt Q96PF2).
T2 sequence (whole entry): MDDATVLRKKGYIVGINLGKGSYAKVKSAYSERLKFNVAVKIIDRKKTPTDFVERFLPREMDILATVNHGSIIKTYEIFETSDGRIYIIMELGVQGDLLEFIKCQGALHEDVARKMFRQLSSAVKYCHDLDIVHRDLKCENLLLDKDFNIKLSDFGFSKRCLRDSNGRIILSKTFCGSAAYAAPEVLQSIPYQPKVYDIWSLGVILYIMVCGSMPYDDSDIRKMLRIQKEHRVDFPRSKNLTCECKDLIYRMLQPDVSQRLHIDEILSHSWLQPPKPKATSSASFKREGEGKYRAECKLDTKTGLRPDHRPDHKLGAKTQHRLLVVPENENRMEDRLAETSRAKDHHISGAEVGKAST
The following applies: at 10 µM.

In assay [4] the target is T3, Tyrosine-protein kinase Tec (Homo sapiens) (UniProt P42680).
T3 sequence (whole entry): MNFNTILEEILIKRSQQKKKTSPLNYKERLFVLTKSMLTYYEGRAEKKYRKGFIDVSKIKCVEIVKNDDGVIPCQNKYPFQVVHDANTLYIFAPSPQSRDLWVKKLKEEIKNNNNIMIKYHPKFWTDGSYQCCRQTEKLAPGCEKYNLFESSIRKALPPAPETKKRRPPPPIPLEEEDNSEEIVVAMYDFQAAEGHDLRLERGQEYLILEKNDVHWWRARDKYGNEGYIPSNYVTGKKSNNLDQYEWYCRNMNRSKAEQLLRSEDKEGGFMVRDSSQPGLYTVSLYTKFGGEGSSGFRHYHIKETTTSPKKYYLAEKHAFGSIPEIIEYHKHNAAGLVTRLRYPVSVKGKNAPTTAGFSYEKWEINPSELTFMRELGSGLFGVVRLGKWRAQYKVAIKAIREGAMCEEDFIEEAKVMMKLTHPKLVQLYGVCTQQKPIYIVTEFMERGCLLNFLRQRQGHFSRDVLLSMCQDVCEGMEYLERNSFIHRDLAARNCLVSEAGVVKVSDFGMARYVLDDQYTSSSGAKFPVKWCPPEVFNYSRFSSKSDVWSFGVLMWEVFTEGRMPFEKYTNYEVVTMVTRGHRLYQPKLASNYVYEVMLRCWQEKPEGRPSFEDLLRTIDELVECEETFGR
The following applies: at 1 µM.

For assay [5], the target named is T3, Tyrosine-protein kinase Tec (Homo sapiens). The following applies: at 10 µM.
Assay [6] deals with Angiopoietin-1 receptor (Homo sapiens) (UniProt Q02763). The conditions noted are these: at 1 µM.
For assay [7], the target named is High affinity nerve growth factor receptor (Homo sapiens) (UniProt P04629). The following applies: at 1 µM.
Assay [8] shares this target. The conditions noted are these: at 10 µM.
For assay [9], the target named is BDNF/NT-3 growth factors receptor (Homo sapiens) (UniProt Q16620). The conditions noted are these: at 1 µM.
In assay [10] the target is T1, Testis-specific serine/threonine-protein kinase 1 (Homo sapiens). The conditions noted are these: at 1 µM.

Sequence of BDNF/NT-3 growth factors receptor (Homo sapiens) (Q16620 32-822 limits assumed): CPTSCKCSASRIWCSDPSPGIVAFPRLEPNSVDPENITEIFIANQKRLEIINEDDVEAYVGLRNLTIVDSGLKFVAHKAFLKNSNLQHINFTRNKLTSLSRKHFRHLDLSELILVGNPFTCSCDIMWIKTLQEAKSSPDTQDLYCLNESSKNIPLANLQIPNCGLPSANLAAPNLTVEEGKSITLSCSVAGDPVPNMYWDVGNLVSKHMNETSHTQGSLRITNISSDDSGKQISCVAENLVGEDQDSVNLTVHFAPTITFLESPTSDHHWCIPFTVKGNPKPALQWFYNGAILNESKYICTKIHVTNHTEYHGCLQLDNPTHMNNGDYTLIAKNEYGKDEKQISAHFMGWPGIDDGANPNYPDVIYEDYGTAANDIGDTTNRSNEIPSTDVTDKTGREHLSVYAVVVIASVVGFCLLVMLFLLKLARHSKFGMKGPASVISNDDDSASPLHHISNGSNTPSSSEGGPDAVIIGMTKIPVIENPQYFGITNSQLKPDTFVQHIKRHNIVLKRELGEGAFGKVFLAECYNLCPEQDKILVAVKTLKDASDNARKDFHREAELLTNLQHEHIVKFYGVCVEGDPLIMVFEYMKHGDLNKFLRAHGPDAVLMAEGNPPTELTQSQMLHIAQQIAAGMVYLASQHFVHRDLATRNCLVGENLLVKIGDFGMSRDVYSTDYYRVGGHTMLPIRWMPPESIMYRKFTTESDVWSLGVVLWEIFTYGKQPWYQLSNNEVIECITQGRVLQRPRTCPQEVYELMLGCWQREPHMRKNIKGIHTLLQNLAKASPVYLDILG
Sequence of High affinity nerve growth factor receptor (Homo sapiens) (P04629 33-796 limits assumed): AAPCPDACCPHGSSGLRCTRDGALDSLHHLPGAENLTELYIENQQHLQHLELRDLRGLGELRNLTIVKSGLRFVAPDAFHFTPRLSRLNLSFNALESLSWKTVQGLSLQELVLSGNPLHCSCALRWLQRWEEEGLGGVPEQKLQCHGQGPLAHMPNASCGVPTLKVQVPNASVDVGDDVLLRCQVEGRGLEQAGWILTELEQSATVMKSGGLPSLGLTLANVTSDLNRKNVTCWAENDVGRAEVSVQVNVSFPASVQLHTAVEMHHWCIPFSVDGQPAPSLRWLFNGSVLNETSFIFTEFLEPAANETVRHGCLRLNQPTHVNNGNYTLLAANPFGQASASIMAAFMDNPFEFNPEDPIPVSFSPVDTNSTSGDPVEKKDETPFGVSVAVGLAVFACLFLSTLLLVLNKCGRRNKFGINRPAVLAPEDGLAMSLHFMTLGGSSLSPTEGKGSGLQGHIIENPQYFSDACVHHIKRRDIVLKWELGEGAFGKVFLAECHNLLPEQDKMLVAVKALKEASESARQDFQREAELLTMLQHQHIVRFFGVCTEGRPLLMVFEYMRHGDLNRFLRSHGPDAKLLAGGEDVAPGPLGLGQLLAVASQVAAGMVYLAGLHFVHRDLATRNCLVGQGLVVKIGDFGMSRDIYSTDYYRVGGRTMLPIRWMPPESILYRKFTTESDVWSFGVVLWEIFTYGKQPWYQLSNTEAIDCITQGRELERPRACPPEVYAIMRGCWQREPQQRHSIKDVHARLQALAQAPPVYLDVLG
Sequence of Angiopoietin-1 receptor (Homo sapiens) (Q02763 whole entry): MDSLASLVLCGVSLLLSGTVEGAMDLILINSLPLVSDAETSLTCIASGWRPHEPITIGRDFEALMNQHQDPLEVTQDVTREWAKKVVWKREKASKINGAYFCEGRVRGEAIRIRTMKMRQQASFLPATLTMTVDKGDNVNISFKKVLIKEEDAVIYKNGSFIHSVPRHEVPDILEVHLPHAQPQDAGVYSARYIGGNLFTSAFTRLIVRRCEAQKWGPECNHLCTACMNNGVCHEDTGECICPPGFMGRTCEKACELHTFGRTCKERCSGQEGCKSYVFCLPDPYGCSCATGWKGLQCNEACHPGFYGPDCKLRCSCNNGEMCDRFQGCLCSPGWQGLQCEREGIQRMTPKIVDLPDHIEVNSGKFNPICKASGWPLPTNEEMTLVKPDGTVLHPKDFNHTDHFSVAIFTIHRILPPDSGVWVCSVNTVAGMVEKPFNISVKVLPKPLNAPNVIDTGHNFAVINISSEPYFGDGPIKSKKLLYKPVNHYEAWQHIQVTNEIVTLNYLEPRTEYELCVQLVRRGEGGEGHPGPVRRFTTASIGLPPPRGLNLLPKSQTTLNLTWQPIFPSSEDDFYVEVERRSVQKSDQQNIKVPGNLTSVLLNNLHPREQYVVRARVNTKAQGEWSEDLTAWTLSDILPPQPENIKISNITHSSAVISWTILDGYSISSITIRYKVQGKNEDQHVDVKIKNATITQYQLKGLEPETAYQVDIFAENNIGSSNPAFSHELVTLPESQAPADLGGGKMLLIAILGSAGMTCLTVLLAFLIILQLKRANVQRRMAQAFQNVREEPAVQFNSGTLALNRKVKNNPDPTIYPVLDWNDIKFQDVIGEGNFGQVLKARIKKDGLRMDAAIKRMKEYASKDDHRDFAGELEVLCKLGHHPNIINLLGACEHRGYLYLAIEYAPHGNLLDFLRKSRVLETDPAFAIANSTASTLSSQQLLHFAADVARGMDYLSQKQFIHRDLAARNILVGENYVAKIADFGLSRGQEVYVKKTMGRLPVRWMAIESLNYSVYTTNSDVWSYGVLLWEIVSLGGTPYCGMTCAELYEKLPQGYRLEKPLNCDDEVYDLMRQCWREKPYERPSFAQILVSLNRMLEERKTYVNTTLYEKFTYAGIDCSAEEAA

For the molecule `O=c1c(-c2ccc(F)cc2)c(-c2ccncc2)[nH]n1-c1ccc(Cl)cc1`, the residual activity was found to be 78% in assay [1] and 75% in [2].
Take `O=C1NC(=O)c2c1c1c3ccccc3[nH]c1n1cncc21`: the residual activity in [3] came to 85%; in assay [4] it was 70%; in assay [5], 65%; in [6], 98%; in [2], 79%; in assay [7], 21%. Also, the residual activity in assay [8] amounted to 9%; in assay [9], 48%.
Take `O=C(c1cc2cc(O)ccc2[nH]1)c1cc2cc(O)ccc2[nH]1`: the residual activity turned out to be 56% in [1]; 65% in [3]; 58% in assay [4]; 21% in assay [5]; 67% in assay [6]; 75% in assay [2]. Moreover, the residual activity in assay [7] is 13%; in assay [8] it was 1%; in assay [9], 56%.
As to `N#C/C(=C\c1ccc(O)c(O)c1)C(=O)NCc1ccccc1`, the residual activity in [6] is 89%; in assay [2], 71%; in assay [7], 64%; in assay [8], -1%.
In the case of `O=C(c1ccccc1)c1ccc(N2CCOCC2)cc1O`, the residual activity in [3] turned out to be 99%; in [4] it was 96%; in [5] it was 77%; in [2], 80%; in [7] it was 76%; in assay [8] it was 71%. Also, in assay [9], the residual activity stood at 131%.
With `COc1ccc(COc2ccc(Cc3cnc(N)nc3N)cc2OC)cc1`, the residual activity was 100% in [4]; 81% in assay [5]; 49% in assay [7]; 4% in assay [8]; 55% in assay [9].
On to `N#Cc1c(NC(=O)c2cccc3ccccc23)sc2c1CCCC2`, for which the residual activity in assay [4] amounted to 94%; in [5] it was 69%; in [7], 81%; in [8], 87%.
Consider `NC(=O)c1ccc(-c2nc(-c3ccc4c(c3)OCCO4)c(-c3ccccn3)[nH]2)cc1`, for which the residual activity in assay [3] worked out at 63%; in [4], 96%; in assay [5], 91%; in assay [2] it was 72%; in [7], 95%; in [8] it was 82%. In addition, the residual activity in assay [9] is 96%.
For `CCN1/C(=C/C(C)=O)Sc2ccc(OC)cc21`, the residual activity in assay [3] came out at 75%.
`O=S(=O)(c1cccc2cnccc12)N1CCCNCC1`: the residual activity in [9] was found to be 83%.
Regarding `Nc1nc(Nc2ccc(S(N)(=O)=O)cc2)nn1C(=O)c1c(F)cccc1F`, the residual activity is 76% in assay [3]; 82% in assay [4]; 34% in [5]; 36% in assay [6]; 0% in assay [2]; 41% in assay [7]. Moreover, the residual activity in [8] amounted to 5%; in assay [9], 54%.
Take `O=C1NC(=O)C(c2cn(CCCn3ccnc3)c3ccccc23)=C1Nc1ccccc1`: the residual activity in [6] stood at 55%; in [2], 32%; in [7], 1%; in assay [8] it was 9%; in assay [9], 44%.
For the molecule `O=C1Cc2c([nH]c3ccc([N+](=O)[O-])cc23)-c2ccccc2N1`, the residual activity is 79% in assay [4], 72% in assay [5], 72% in assay [7] and 63% in assay [8].
For the molecule `Fc1ccc(-c2nc3n(c2-c2ccncc2)CCS3)cc1`, the residual activity is 86% in assay [3], 128% in [6], 124% in assay [2] and 88% in assay [8].
As to `COc1ccc(-c2cnc3c(-c4ccsc4)cnn3c2)cc1`, the residual activity in assay [10] was 98%; in assay [1], 96%; in [7], 76%; in [8] it was 88%; in assay [9], 66%.
Consider `O=C(Nc1ccc(Cl)cc1)c1ccccc1NCc1ccncc1`, for which the residual activity amounted to 79% in [2] and 117% in assay [9].
Regarding `COc1ccc2c(c1)c(C1=C(c3c[nH]c4ccccc34)C(=O)NC1=O)cn2CCCN(C)C`, the residual activity in assay [5] is 63%; in assay [6] it was 99%; in [2] it was 36%; in assay [7] it was 72%; in assay [8] it was 35%; in assay [9], 77%.
In the case of `O=C1Nc2ccccc2/C1=C\c1c(Cl)[nH]c2ccccc12`, the residual activity is 81% in assay [10]; 78% in [3]; 47% in [2]; 85% in assay [7]; 34% in assay [8]; 87% in assay [9].
For the molecule `CN([C@@H](Cc1ccc(OS(=O)(=O)c2cccc3cnccc23)cc1)C(=O)N1CCN(c2ccccc2)CC1)S(=O)(=O)c1cccc2cnccc12`, the residual activity in assay [2] came out at 72%; in assay [9], 79%.
For `COc1cc2nccc(Oc3ccc(NC(=O)Nc4cc(C)on4)c(Cl)c3)c2cc1OC`, the residual activity in assay [7] came to 2%; in assay [8], 0%; in assay [9] it was 42%.
For the molecule `COc1ccc(CNC(=O)Nc2ncc([N+](=O)[O-])s2)cc1`, in [4], the residual activity is 102%.
For `Oc1cccc(-c2nc(N3CCOCC3)c3oc4ncccc4c3n2)c1`, the residual activity in assay [3] was 74%; in assay [6] it was 80%; in assay [2], 59%; in [7] it was 93%; in assay [8], 118%.
